Bioassay records deposited in PubChem BioAssay by The Scripps Research Institute Molecular Screening Center.
In the library only some 5.7% were active in any assay of this set; here they are far more common.
ssDAF-12 act: S. stercoralis DAF-12 nuclear receptor activators, primary screen, cell-based, luminescence, HEK293, GRIP1 co-expression, lit1-tk-luc | Nuclear hormone receptor DAF-12 (Strongyloides stercoralis) | HEK293 ssDAF-12/GRIP1 lit1-tk-luc reporter; % of 3 µM dafachronic acid response | activation, % at 6.8 µM | hit rate 1% among 370,000 | AID 652126, 2013;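 active means activation above the mean over all tested compounds plus 3 SD, cut at about 0.9% in these data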;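 further: 0% = DMSO-only wells and 100% = 3 µM delta7-dafachronic acid wells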
hgDAF-12 ag: H. glycines DAF-12 receptor agonists, primary screen, cell-based, luminescence, HEK293, GAL4 fusion, UAS-luciferase. HEK293 GAL4-hgDAF12 UAS-luciferase reporter, agonist luminescence; normalized to butyrate control. hit rate 1.8% among 370,000. Nuclear hormone receptor DAF-12 (Heterodera glycines), GAL4 fusion. activation, % at 6.8 µM. AID 687014, 2013;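 active means activation above a cutoff set at the mean of all screened compounds plus 3 SD, cut at about 10% in these data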;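 further: 0% = DMSO wells and 100% = sodium butyrate wells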
hcDAF12 agonist: H. contortus DAF-12 nuclear receptor activators, primary screen, cell-based, luminescence, HEK293, lit1-tk-luc reporter. HEK293 hcDAF-12 lit1-tk-luc reporter; 0% DMSO, 100% Δ7-dafachronic acid. activation, % at 6.8 µM. hit rate 1.4% among 370,000. AID 652067, 2013;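 active means activation above the mean of all tested compounds plus 3 SD, cut at about 5.5% in these data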;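 further: 100% = response to 3 µM Δ7-dafachronic acid high control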
DAX1 inh-1: DAX1 (NR0B1) inhibitors on StAR promoter, primary screen, cell-based, luminescence, SF-1 (NR5A1), full-length DAX-1. HEK293T StAR-luciferase reporter, SF-1/DAX-1 repression relief. AID 652010, 2013. hit rate 1.1% among 370,000. inhibition, % at 6.8 µM;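 active means inhibition above the mean over all tested compounds plus 3 SD, cut at about 3.6% in these data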;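 further: 0% = DAX-1 cells with DMSO and 100% = cells lacking DAX-1 with DMSO; higher inhibition means more luminescence from relief of DAX-1 repression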
DAX1 inh-2: DAX1 (NR0B1) inhibitors, primary screen, cell-based, HEK293, Gal4-DAX1, luciferase luminescence; Nuclear receptor subfamily 0 group B member 1 (Homo sapiens), P51843; HEK293 Gal4-DAX1 luciferase reporter; inhibition, % at 6.75 µM; hit rate 0.99% among 340,000;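 active means inhibition above the mean over all tested compounds plus 3 SD, cut at about 4.2% in these data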;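 further: 0% = DAX1-transfected cells with DMSO and 100% = empty-vector control cells with DMSO; inhibition shows as a rise in luminescence from relieved DAX1 repression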
AHR activator: AHR activators, primary screen, cell-based, luminescence, luciferase reporter, human; AHR-responsive luciferase reporter cells; activation, % at 5 µM; hit rate 2.5% among 320,000; AID 2796, 2010; in the data active means activation above about 47%;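 further: 0% = vehicle wells and 100% = reference agonist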
LXRb hcDAF ctr: LXR agonists, Gal4 luciferase reporter, confirmation, counter-screen for hcDAF-12 agonist project, cell-based, luminescence, HEK293, H. contortus campaign; 3,400 tested, under 10 active; activation, % at 6.8 µM; shares compounds with hcDAF12 agonist; HEK293 Gal4-LXR tk-luc reporter, 24 h; normalized: DMSO 0%, positive control 100%;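 active means mean percent activation of the reporter above a cutoff set as the average over tested compounds plus their standard deviation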
Target sequence (P55055 whole entry, looked up, the tested form may be a part): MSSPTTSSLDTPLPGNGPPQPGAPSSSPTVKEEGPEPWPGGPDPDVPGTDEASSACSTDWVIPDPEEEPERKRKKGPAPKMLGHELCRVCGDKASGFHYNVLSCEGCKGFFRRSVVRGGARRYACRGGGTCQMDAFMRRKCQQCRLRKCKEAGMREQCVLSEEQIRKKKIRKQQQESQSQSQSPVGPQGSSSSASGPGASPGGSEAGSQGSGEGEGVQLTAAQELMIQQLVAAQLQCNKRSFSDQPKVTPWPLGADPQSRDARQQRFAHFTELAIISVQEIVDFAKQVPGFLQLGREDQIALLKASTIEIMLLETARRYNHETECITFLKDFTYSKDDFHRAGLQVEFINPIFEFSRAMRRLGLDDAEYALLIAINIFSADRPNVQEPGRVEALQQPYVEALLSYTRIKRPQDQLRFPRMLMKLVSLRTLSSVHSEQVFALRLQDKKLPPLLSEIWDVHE
hcDAF12 ag: H. contortus DAF-12 receptor agonists, confirmation, cell-based, luminescence, HEK293, lit1-tk-luc, triplicate; AID 743032, 2013; hit rate 61% among 3,400; shares compounds with hcDAF12 agonist; activation, % at 6.8 µM; HEK293 hcDAF-12 lit1-tk-luc reporter; % of Δ7-dafachronic acid response;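 active means mean activation across triplicate tests above the threshold derived from the earlier primary screen, cut at about 5.5% in these data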;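 further: 0% = DMSO only wells and 100% = 3 µM Δ7-dafachronic acid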
hgDAF12 ag: H. glycines DAF-12 receptor agonists, confirmation, cell-based, luminescence, HEK293, GAL4-LBD fusion. shares compounds with hgDAF-12 ag. HEK293 GAL4-hgDAF12 luciferase reporter, agonist mode; percent of butyrate response. activation, % at 6.8 µM. hit rate 80% among 3,300. AID 743050, 2013;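 active means mean activation over triplicate wells above the hit cutoff derived from the earlier primary screen, cut at about 11% in these data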;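 further: 0% = DMSO low control and 100% = 2 mM sodium butyrate high control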
LXRb DAF12 ctr: LXR agonists, Gal4 luciferase reporter, confirmation, counter-screen for hgDAF-12 agonist project, cell-based, luminescence, HEK293, H. glycines campaign; 3,300 tested, under 10 active; activation, % at 6.8 µM; 24 h; shares compounds with hgDAF-12 ag;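 active means mean activation of the triplicate above a set limit carried over from the primary screen, none filed active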
Numbers without * were called inactive; x = no result shown.

SMILES	ssDAF-12 act	hgDAF-12 ag	hcDAF12 agonist	DAX1 inh-1	DAX1 inh-2	AHR activator	LXRb hcDAF ctr	hcDAF12 ag	hgDAF12 ag	LXRb DAF12 ctr
COc1ccc(Cl)cc1-c1nc(SCC(=O)N(C)C2CCS(=O)(=O)C2)n[nH]1 (stereo not drawn)	-1	-1	0	0	-1	8	x	x	x	x
Cc1ccc(OCc2cc(C(=O)N3CCCCCCC3)no2)cc1C	0	3	2	1	1	1	x	x	x	x
Cn1c(=O)[nH]c(=O)c2[nH]c(CO)nc21	-1	3	-1	0	0	x	x	x	x	x
CCCc1ccc2c(C)cccc2n1	1	4	0	0	x	x	x	x	x	x
COc1cc(CNc2ncnc3c2ncn3[C@H]2CN(Cc3cccc(C(F)(F)F)c3)C[C@@H](CO)O2)cc(OC)c1OC	-1	-5	-2	-1	x	x	x	x	x	x
COc1ccc(CCc2nnc(CCC(=O)NCC3CCCO3)o2)cc1 (stereo not drawn)	-1	0	1	0	1	2	x	x	x	x
C(=C\n1nnc2ccccc21)/c1ccccn1	1.2*	19*	8.4*	3	1	44	2	7.5*	24*	1
Nc1c(C(=O)OCC(=O)Nc2cccc([N+](=O)[O-])c2)[nH]c(=O)[nH]c1=O	x	x	x	x	-1	1	x	x	x	x
Cc1ccc(Cc2nc(-c3cccnc3)no2)cc1	0	3	-2	-1	1	-3	x	x	x	x
Cc1cc(NS(=O)(=O)c2ccc(NC(=O)COc3ccc(C#N)cc3)cc2)nc(C)n1	-1	-2	1	1	1	2	x	x	x	x
O=C(Nc1ccc2ccccc2c1)c1onc2c1CCCC2	1.4*	14*	12*	3	1	0	2	6.4*	21*	1
CN(C(=O)c1cccc(NC(=O)Cc2cccc(NC(=O)C3CCCN(C(=O)c4ccccc4)C3)c2)c1)C1CC1 (stereo not drawn)	-1	1	-1	0	1	x	x	x	x	x
Cc1ccc(S(=O)(=O)N(C)C)cc1NC(=O)c1cccnc1Oc1ccccc1	-1	0	-2	0	x	1	x	x	x	x
CC(=O)Nc1ccc2nc(NC(=O)c3cccs3)sc2c1	1.8*	21*	6.7*	4.2*	3	58*	1	9.2*	13*	1
O=C(Nc1ccc(Cl)c([N+](=O)[O-])c1)Nc1nc2ccccc2s1	x	x	x	x	x	46	x	x	x	x
N#CC(=C1CCCC1)c1nc(-c2ccccc2)cs1	1.7*	17*	7.5*	2	5.2*	7	1	6.0*	21*	1
O=C(c1ccc([N+](=O)[O-])o1)N1CCc2ccccc21	0	-1	0	-1	1	2	x	x	x	x
Cc1ccc(Cl)c(N/C=C/C(=O)c2ccccc2)c1	2.9*	15*	13*	3	3	36	2	16*	26*	1
COC(=O)N/N=C/c1c[nH]c2ccccc12	1	5	6	0	0	7	x	x	x	x
CCC(=O)c1ccc(OCC(=O)OCC(=O)N2CCc3ccccc32)cc1	-1	4	2	0	3	8	x	x	x	x
Cc1cc(SCC(=O)c2ccc(Cl)cc2)nc(=O)[nH]1	1.3*	15*	6.8*	3	1	-4	2	5.8*	15*	1
O=C1NC2(CCSC2)C(=O)N1CC(=O)N(Cc1ccccc1)C1CCS(=O)(=O)C1 (stereo not drawn)	-2	-1	0	0	0	2	x	x	x	x
O=C(Nc1ccc2[nH]c(=S)sc2c1)Nc1ccccc1F	1.7*	15*	7.4*	2	1	33	2	8.0*	20*	1
O=C(NC1=NCCS1)c1ccc(Cl)c(Cl)c1	1	20*	9.2*	3	5.4*	0	1	7.5*	18*	1
Cc1ccc(NC(=O)N2CCc3ccccc32)cc1	1.1*	15*	10*	3.7*	-1	8	2	11*	23*	1
SMILES	ssDAF-12 act	hgDAF-12 ag	hcDAF12 agonist	DAX1 inh-1	DAX1 inh-2	AHR activator	LXRb hcDAF ctr	hcDAF12 ag	hgDAF12 ag	LXRb DAF12 ctr
Cc1ccccc1-c1nnc(-c2ccccc2)o1	1	14*	7.8*	2	3	30	1	9.3*	17*	1
CCN1C[C@@H]2[C@@H]3C(=O)N(C)C(=O)[C@@H]3[C@](Cc3ccccc3)(C1=O)N2C(=O)c1ccc(F)cc1	-1	0	-2	0	-1	x	x	x	x	x
Oc1cccc(/C=C/c2ccc3cccc(O)c3n2)c1	4.7*	23*	26*	3.6*	3	70*	2	21*	28*	1
COc1cccc(C(=O)Nc2ccc3ccccc3c2)c1	0	17*	7.5*	2	-2	15	2	9.9*	24*	2
Cc1ccc(COc2ccc(/C=N/O)cc2)cc1	1.4*	17*	7.8*	2	5.5*	1	1	7.0*	17*	1
C[C@]12c3[nH]c4ccccc4c3CCN1C(=O)C(CC(=O)NCCC1=CCCCC1)C[C@@H]2C(=O)N1CCCCC1 (stereo partly drawn)	-1	0	-1	0	0	-1	x	x	x	x
O=C(CCc1nnc(CCCc2ccccc2)o1)NC(C1CC1)C1CC1	1	16*	7.3*	2	5.0*	20	1	4	15*	1
Cn1cc(/C=C/C(=O)c2ccccc2)c2ccccc21	1.4*	14*	12*	2	-1	45	2	13*	22*	1
